FMDV inh: High Throughput Screening for Foot and Mouth Disease Virus Antivirals. FMDV antiviral cell-based qHTS. Potency, µM (series often up to 57.9 µM), hits mostly inhibitors. actives 1.2% (n = 410,000). AID 1159524, 2015; calls by dose curve; tested in HEK293T cells; further: read-out not given here; nearly all actives have a fitted effect of over 45% in size
SARS PLpro yeast: qHTS of Yeast-based Assay for SARS-CoV PLP; S. cerevisiae expressing SARS-CoV PLpro, growth rescue; Potency, µM (doses to about 32.9 µM), most hits filed as activators; actives 0.19% (n = 330,000); calls by dose curve; further: nearly all actives have a fitted effect of over 55% in size
Marburg entry inh: qHTS for inhibitors of binding or entry into cells for Marburg Virus; Marburg virus pseudotyped entry inhibition, cell reporter; Potency, µM (titrated, usually from 37.8 µM), usual class: inhibitors; actives 1.8% (n = 300,000); calls by dose curve; tested in HEK293 cells
HCV inhibitor: qHTS Assay for Inhibitors of Hepatitis C Virus (HCV). actives 3.4% (n = 340,000). Potency, µM (series often up to 41.8 µM), most hits filed as inhibitors. Huh7.5.1 HCVcc-Cre infection, luciferase reporter, 44 h; active means well fitted inhibition curve with a large enough effect; inconclusive means small, poorly fitted or top-dose-only effect, or another doubt; inactive means no such curve, though single readings can be large or run the other way
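HCVcc-Cre virus at an moi near 0.5 was added right after compound to cells cultured 4 h from seeding (1,000 cells/well). Luciferase activity was determined 44 h later, 15 min after substrate addition at RT.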
HCMV inh: qHTS Assay for inhibitors of the human cytomegalovirus (HCMV); HFF cells, HCMV-luciferase reporter, 72 h; hits give low values; activity change, negative = inhibition, % at 57.5 µM; actives 4.5% (n = 410,000); AID 1259415, 2018; in the data active means activity change below about -60%; inconclusive means no clear call, values can overlap the other calls; inactive means above about -39%
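Compounds were evaluated in HFFs infected with an HCMV luciferase reporter virus (MOI 1 PFU/cell). Luciferase in lysates collected 72 h post infection served as the replication measure.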
LASV entry inh: qHTS for Inhibitors of binding or entry into cells for Lassa Virus; Lassa virus pseudotype entry inhibition, cell reporter; Potency, µM (titrated, usually from 37.9 µM), actives largely listed as inhibitors; actives 1.2% (n = 300,000); calls by dose curve; tested in HEK293 cells; further: nearly all actives have a fitted effect of over 50% in size
A number is an active result; – = inactive; ? = inconclusive; · = no result given. An excerpt weighted towards active compounds, which were near 8% of everything screened.

SMILES	FMDV inh	SARS PLpro yeast	Marburg entry inh	HCV inhibitor	HCMV inh	LASV entry inh
COc1ccc(C(=O)Oc2cc(-c3ccc(OC)c(OC)c3)cc(=O)c3c(C)oc(C)c23)cc1	–	·	–	·	–	–
O=Cc1cc2ccccc2nc1SCc1ccc(Cl)cc1	–	–	?	?	-82	10µM
CN1CCN(Cc2cc(COCc3ccccc3)c3cccnc3c2O)CC1	–	–	6.3µM	3.2µM	?	?
Cc1ccc(C(=O)CSc2nnc3c4ccccc4nc(C(C)(C)C)n23)cc1	–	–	6.31µM	?	?	?
O=C(Nc1ccc2c(c1)OCO2)c1noc2c1CCCCC2	–	–	?	–	–	?
COc1cc(C(=O)Nc2cc(OC)c(OC)c(OC)c2)ccc1OCc1c(C)noc1C	–	–	–	11µM	–	–
CC1(OC(=O)c2cnc3ccccc3n2)C(=O)C=C2C=C3CCCN3C=C2C1=O (stereo not drawn)	·	·	–	·	·	·
Cc1cc(C)cc(-n2ncc3c2CCCC3NC(=O)CN2CCCC2=O)c1 (stereo not drawn)	–	–	·	–	–	·
Cc1cccc(N2CCN(C(=O)c3sc4nc5n(c(=O)c4c3C)CCC5)CC2C)c1 (stereo not drawn)	?	·	·	·	–	–
COc1ccc(-c2cc(C(=O)Nc3c(Cl)cccc3Cl)no2)cc1OC	–	·	–	·	–	–
CCCN1C(=O)C(NC(=O)c2ccccc2OC)(C(F)(F)F)C(C(=O)OC)=C1C (stereo not drawn)	–	·	?	·	–	–
COCCCNc1ncnc2onc(-c3ccc(F)cc3)c12	–	·	·	·	–	–
CCOc1ccccc1NC(=O)N1CCc2c(sc(C)c2CC)C1c1ccccc1 (stereo not drawn)	–	·	·	·	–	–
CC1CCN(C(=O)CN2C(=O)c3ccccc3S2(=O)=O)CC1	–	–	?	–	–	7.9µM
Cc1ccc(-n2c(O)c(C=Nc3ccc(S(N)(=O)=O)cc3)c(=O)[nH]c2=O)cc1	–	–	–	–	-103.7	–
COc1ccc(CN2CCc3nc(N4CCN(c5ccc(F)cc5)CC4)ncc3C2)c(OC)c1OC	20µM	·	·	·	–	?
CC(=O)N1CCN(c2ccc(NCc3ccc(F)cc3)cc2)CC1	?	–	·	?	–	·
O=C(Cn1c(=O)nc(-c2ccccc2F)c2cc(Cl)ccc21)Nc1ccccc1C(F)(F)F	–	·	·	·	–	?
O=C(c1ccccc1)c1ccc(OCCO)cc1	–	–	·	–	–	·
Cc1cc(C)nc(Sc2ccc([N+](=O)[O-])cc2[N+](=O)[O-])n1	7.08µM	–	?	–	?	?
Cc1cccc(NC(=O)NNC(=O)c2cc3ccccc3cc2O)c1C	–	–	–	–	–	–
CC(C)(C)c1ccc(/C=C/C(=O)Nc2ccc3c(c2)OCCO3)cc1	·	·	–	·	·	6.5µM
CCC(Sc1ncc(S(=O)(=O)c2ccc(Cl)cc2)c(=O)[nH]1)C(=O)Nc1ccc(OC)cc1 (stereo not drawn)	–	·	–	·	–	·
CCOCCCNC(=O)c1ccc2c(c1)ncn2-c1ccc(CC)cc1	–	–	·	–	-64	·
COc1ccc(S(=O)(=O)Nc2cc(Sc3ncn[nH]3)c(O)c3ccccc23)cc1	·	–	·	31.6µM	-77.6	·
SMILES	FMDV inh	SARS PLpro yeast	Marburg entry inh	HCV inhibitor	HCMV inh	LASV entry inh
O=C(Nc1ccc2c(c1)OCO2)c1noc2c1CCCC2	–	–	7.1µM	–	–	?
CCN(CCCNC(=O)c1ccc(Sc2ccc(Cl)cc2)c(NC(C)=O)c1)c1ccccc1	–	·	·	·	–	–
Cc1ccc(-c2nc(-c3ccncc3)no2)cc1	–	–	?	?	–	?
O=C(Cc1ccc(S(=O)(=O)N2CCOCC2)s1)N1CCN(c2cccc(C(F)(F)F)c2)CC1	–	–	·	12.6µM	·	·
O=C(NC1CC1)c1ccc(-c2nc3ccccc3s2)s1	?	–	1.4µM	?	–	1.3µM
COC(=O)Cc1[nH]nc2c1C(C1C=CCCC1)C(C#N)=C(N)O2 (stereo not drawn)	15.8µM	–	–	?	–	–
O=C(c1ccncc1)N1N=C(c2ccc(Br)cc2)CC1c1ccccc1O (stereo not drawn)	?	–	?	?	–	·
Cc1cccc(N(Cc2ccccc2)C(=O)c2ccc(C)c(S(=O)(=O)N3CCOCC3)c2)c1	–	–	·	?	?	·
O=C1C(n2ccc3ccccc32)c2cccc(F)c2N1Cc1ccc(C(F)(F)F)cc1 (stereo not drawn)	·	·	·	·	–	·
O=[N+]([O-])c1cccnc1N1CCCCC1	–	–	–	–	–	–
CC12CC[C@H]3[C@@H](CCC4(O)C[C@H](O)CCC34/C=N/NC(=O)c3ccccc3O)C1(O)CCC2C1=CC(=O)OC1 (stereo partly drawn)	–	–	?	–	–	?
Cn1cnc([N+](=O)[O-])c1Sc1nc2ccccc2[nH]1	?	–	–	–	–	?
Oc1ccc(/C=N/Nc2nc(-c3ccc(Cl)cc3)cc(C(F)(F)F)n2)cc1	25µM	–	11µM	13µM	-77	?
CCN(CC)S(=O)(=O)c1cc(NC(=O)COC(=O)c2c(C)noc2C)ccc1C	–	–	·	14µM	–	·
Cc1ccc(F)cc1NC(=S)NCCc1ccccc1	–	?	–	10µM	–	–
COC(=O)c1ccc2c(=O)n(Cc3ccco3)c(SCC(=O)Nc3cc(C)on3)nc2c1	–	–	·	–	-95	·
Cc1ccc(-c2nc(-c3ccccc3)no2)c(Cl)c1	–	–	·	–	-79	·
COc1cc2c(c(OC)c1O)-c1ccc(OC)c(=O)cc1C(NC(=O)C(F)(F)F)CC2 (stereo not drawn)	–	·	?	–	-90	?
COCCn1c(C)cc(C(=O)COC(=O)c2cccc(O)c2)c1C	11µM	–	·	–	–	·
Cc1ccc(OCCCCCN2CCOCC2)cc1	–	–	–	–	–	–
COc1ccc(NC(=S)N(CCCN2CCOCC2)Cc2cn(C)c3ccccc23)cc1OC	–	–	?	?	-87.4	?
COc1ccc(N2C(=O)CS(=O)(=O)C23C(=O)N(Cc2ccccc2F)c2ccccc23)cc1Cl (stereo not drawn)	–	·	·	·	–	–
CC(=O)C1=C(O)C(=O)N(c2ccc(Br)cn2)C1c1ccccc1[N+](=O)[O-] (stereo not drawn)	–	–	–	–	–	?
CC(C)c1ccc(C(=O)Nc2ccc(CN3CCOCC3)cc2)cc1	–	–	?	?	-83	–
CCCCOCc1cc(CN2CCN(c3cccc(Cl)c3)CC2)c(O)c2ncccc12	–	·	?	·	-100	?
Cc1csc2c(N3CCN(C(=O)Nc4ccccc4)CC3)ncnc12	22.4µM	–	?	?	?	–
O=C(Nc1nc(-c2ccccn2)cs1)c1ccc(-c2ccccc2F)o1	–	–	·	?	-70	·
CCOc1ccc(NC(=O)CSc2ccccc2N)cc1	–	–	3.5µM	–	–	·
CC(C)Cn1c(N)c(C(=O)COC(=O)C2CCCCC2)c(=O)n(C)c1=O	?	–	–	?	–	–
CCCCc1nc2c(c3c1C[C@H](C)OC3)CN(S(=O)(=O)c1ccc(NC(C)=O)cc1)CC2	·	·	–	·	·	·
